# Results published in PubChem BioAssay (NCI).
# This is part of a sample that, as a whole, favours compounds with a hit. Of some 83,000 tested, about 20% had one in any assay.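 In brief: 96-well plates, 48 h treatment, single concentration, percent growth endpoint.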 Values without a mark were called inactive. Calls of active or inactive are those of the source. How the source made its calls: active means growth percent below 10; inactive means the rest.
# Legend:
# Assay in all cases: NCI-60 one-dose screen, 48 h (100 = growth as untreated, 0 = no growth, -100 = all killed)
# Conditions in all cases: 10 µM
# NCI-H23 lung = test system: NCI-H23 lung
# NCI-H226 lung = test system: NCI-H226 lung
# NCI-H322M lung = test system: NCI-H322M lung
# HOP-62 NSCLC = test system: HOP-62 NSCLC
# NCI-H460 lung = test system: NCI-H460 lung
# NCI-H522 lung = test system: NCI-H522 lung
# A549/ATCC NSCLC = test system: A549/ATCC NSCLC
# 786-0 renal = test system: 786-0 renal
# COLO 205 colon = test system: COLO 205 colon
# DU-145 prostate = test system: DU-145 prostate
# K-562 leukemia = test system: K-562 leukemia
# MDA-MB-231 breast = test system: MDA-MB-231 breast
# RXF 393 renal = test system: RXF 393 renal
# SF-268 CNS = test system: SF-268 CNS
# SF-295 CNS = test system: SF-295 CNS
# SF-539 CNS = test system: SF-539 CNS
# UACC-257 melanoma = test system: UACC-257 melanoma
# M14 melanoma = test system: M14 melanoma
# HCT-15 colon = test system: HCT-15 colon
# MALME-3M melanoma = test system: MALME-3M melanoma
SMILES,growth (NCI-H23 lung),growth (NCI-H226 lung),growth (NCI-H322M lung),growth (HOP-62 NSCLC),growth (NCI-H460 lung),growth (NCI-H522 lung),growth (A549/ATCC NSCLC),growth (786-0 renal),growth (COLO 205 colon),growth (DU-145 prostate),growth (K-562 leukemia),growth (MDA-MB-231 breast),growth (RXF 393 renal),growth (SF-268 CNS),growth (SF-295 CNS),growth (SF-539 CNS),growth (UACC-257 melanoma),growth (M14 melanoma),growth (HCT-15 colon),growth (MALME-3M melanoma)
COc1ccc(Cn2c(C(N)=O)cc3c2-c2nc(N)ncc2CCC3)cc1,106%,98.6%,89.1%,100%,97.7%,103%,93.7%,101%,101%,99.4%,107%,88.9%,102%,96.8%,98.3%,95.8%,102%,96.7%,91.1%,–
O=C1OCC2=C1C(c1cccc(Cl)c1)c1cc3c(cc1N2CCO)CCC3 (configuration not stated),8.79% (active),-18.1% (active),33%,21%,-12.7% (active),-29.2% (active),11.7%,18%,-47.1% (active),-46.2% (active),16.7%,-19.3% (active),34.3%,13.9%,-18.8% (active),-5.32% (active),46%,8.51% (active),9.71% (active),–
COc1cc(CNc2ccccc2C(=O)N2CCN(C(=O)c3cc(-c4cc(OC)c(OC)c(OC)c4)n4nc(-c5ccccc5)cc4n3)CC2)cc(OC)c1OC,61.7%,76.5%,43.7%,53.9%,11.7%,7.02% (active),37.8%,50.8%,46.8%,67.7%,22.8%,67.8%,35.5%,65%,0.214% (active),49.4%,37.5%,33%,42.8%,–
c1ccc2c(c1)oc1c3cccnc3ccc21,86.8%,87.4%,66%,86.7%,81.6%,89.8%,94.1%,94.4%,104%,102%,95.8%,87.7%,94.4%,98.3%,105%,88.1%,101%,100%,95.1%,–
Cc1cc(C)c2c(n1)sc1c(Nc3ccc(Cl)cc3)ncnc12,4.49% (active),1.79% (active),32%,5.01% (active),5.8% (active),16.1%,18.2%,-3.32% (active),10.6%,6.73% (active),46.2%,32.1%,1.12% (active),0.138% (active),10.6%,-49.5% (active),20.3%,-48.3% (active),31%,–
O=C(O)c1ccc(Cl)cc1Nc1ccc(F)cc1,92.7%,82.3%,38.1%,96.7%,76.8%,82.6%,86.4%,68.6%,95.7%,87.1%,75.4%,70.4%,92.7%,62.4%,73%,93.8%,97.6%,77.6%,53.7%,–
ClC(Cl)(Cl)c1nc2nccnc2[nH]1,108%,98.6%,90%,102%,102%,95.4%,101%,103%,114%,112%,101%,–,111%,113%,78.9%,99.6%,108%,103%,103%,102%
CCN(CC)CCC(=O)Nc1cccc2c1C(=O)c1c(c(O)c3ccccc3c1O)C2=O,62%,29%,56.7%,47.9%,15.5%,46.4%,33.7%,4.91% (active),51.3%,51.2%,23.3%,–,58.4%,56.9%,25.7%,38%,85.6%,70.8%,51.9%,61.6%
N=C1c2nc3n(c2C(=O)c2nc4n(c21)CCCC4)CCCC3,-70.4% (active),57.1%,27.7%,52.3%,4.62% (active),10.5%,-30.6% (active),89%,-88.6% (active),-93.9% (active),81.4%,82.6%,94.8%,71.3%,-85.7% (active),-21.7% (active),-6.6% (active),-95.6% (active),6.18% (active),–
Nc1nccc(Nc2ccccc2)n1,101%,91.7%,115%,102%,109%,135%,99.1%,96.4%,114%,109%,102%,118%,112%,109%,104%,93.5%,95.8%,108%,110%,–
c1ccc(C(NC2CC3CCC2C3)c2ccccc2)cc1 (configuration not stated),105%,85.8%,101%,97.2%,105%,85.5%,95.7%,97%,103%,108%,92.8%,96.1%,102%,105%,94.7%,111%,102%,93.1%,97.6%,–
Clc1ccccc1N=Cc1ccc2c(c1)OCO2,108%,105%,110%,110%,116%,80.3%,98.2%,104%,109%,112%,87.1%,94.4%,106%,107%,102%,112%,104%,103%,–,–
CCc1ccc2c(c1)N(CCO)C1=C(C(=O)OC1)C2c1cc(OC)c(OC)c(OC)c1 (configuration not stated),19.5%,3.03% (active),13.7%,28.8%,2.43% (active),-40.4% (active),16.3%,20.2%,-69.3% (active),-28.3% (active),10.5%,-28% (active),53.4%,21.7%,-28.4% (active),-9.69% (active),50.5%,10.2%,6.93% (active),–
O=C(Nc1ccncc1)C(=O)c1cn(S(=O)(=O)c2ccc(F)cc2)c2ccccc12,36.8%,53.7%,84.9%,36.2%,74.7%,0.626% (active),82.3%,43.9%,103%,32%,9.29% (active),57.8%,68.1%,47.9%,61.3%,16.2%,49.1%,14%,23.1%,–
COc1cc2c(cc1OC)N(CCO)C1=C(C(=O)OC1)C2c1ccc(Cl)c(Cl)c1 (configuration not stated),104%,103%,95.2%,98%,104%,77.4%,98.6%,93.5%,116%,109%,88.7%,96.8%,97.8%,100%,103%,99.3%,103%,112%,98.2%,–
CCCCCCCCCCCCCCCCN(C(C)c1ccccc1)S(=O)(=O)c1ccc(OC)c(N)c1 (configuration not stated),93.7%,108%,128%,117%,107%,90.5%,107%,124%,123%,116%,89.9%,122%,131%,108%,116%,116%,108%,115%,115%,–
NC1(C(=O)O)CSSC1,49.8%,60.5%,109%,35.9%,13.3%,121%,22.1%,107%,102%,78.8%,43.3%,124%,74%,101%,33.6%,97%,48.5%,9.39% (active),66.3%,–
